# Screening data deposited in PubChem BioAssay by several laboratories.
# TWEAK-Fn14 inh: inhibitors of TWEAK-Fn14 interaction signaling. 360,000 compounds, 2% hits. inhibition, % at 10 µM. TWEAK-stimulated Fn14 reporter cells, luciferase luminescence, 8 h; in the data active = inhibition above about 50%
# Peg3 prom inh: reduces Peg3 promoter-driven luciferase expression in HeLa; HeLa PEG-Prom luciferase reporter, luminescence, overnight; inhibition, % at 20 µM; 360,000 compounds, 1.7% hits; AID 588405;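 active = inhibition of at least 50% at 20 µM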
# Shn3 3UTR inh: inhibitors of Schnurri-3 3'UTR reporter in osteoblasts; Clone20 osteoblast Shn3 3'UTR firefly luciferase, 24 h; inhibition, % at 12.5 µM; 360,000 compounds, 0.52% hits; AID 588674;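 active = mean inhibition of at least 75% with every replicate also reaching 75%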;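 note: 0% = median of neutral control wells and 100% = pilot-screen positive control compound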
# LMP1 NFkB inh: inhibitors of Epstein-Barr LMP1-induced NF-kappaB reporter. LMP1-induced NF-kappaB luciferase reporter cells, luminescence. inhibition, % at 12.5 µM. 350,000 compounds, 0.69% hits; in the data active = inhibition above about 41%;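 note: 0% = neutral control wells and 100% = reference inhibitor control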
# TROY NFkB inh: blocks TROY-dependent signaling in reporter cells; Q293 LMP1-TROYcd NF-kB luciferase reporter, 4 h; inhibition, % at 10 µM; 360,000 compounds, 0.98% hits; AID 1347056;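 active = compounds whose plate-normalised and pattern-corrected inhibition of the luciferase reporter signal at the single screening dose is 50% or more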
# MITF TRPM1 inh: inhibitors of MITF-driven TRPM1 promoter in melanoma cells | inhibition, % at 12.5 µM | AID 488899 | 330,000 compounds, 0.83% hits | SK-MEL-5 TRPM1 promoter luciferase, 24 h;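 active = mean inhibition across replicates of 60% or more, whatever share of single replicates reaches that level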
# Active calls of the source: *; ? = inconclusive; · = not tested or not shown; ! = not active in a repeat. This is a sample that favours compounds with a hit; in the whole collection about 4.1% have one here.
SMILES,TWEAK-Fn14 inh,Peg3 prom inh,Shn3 3UTR inh,LMP1 NFkB inh,TROY NFkB inh,MITF TRPM1 inh
COc1ccc(-n2ncc3c(NCCCN4CCOCC4)ncnc32)cc1,74*,-123,-80,0,59*,-41
CCCC(=O)N(Cc1cc(=O)[nH]c2ccccc12)c1cccc(C)c1,7,16,8,5,13,13
COc1ccc2cc3c(N)nn(C(=O)C4CCC(C(C)(C)C)CC4)c3nc2c1 (stereo unspecified),90*,45,-4,75*,55*,·
Cc1csc2ncnc(N3CCN(C(=S)Nc4ccc(C(F)(F)F)cc4)CC3)c12,51*,14,19,6,48,1
Cn1c(/C=C/c2cccc([N+](=O)[O-])c2)c([N+](=O)[O-])c(=O)n(C)c1=O,57*,32,-15,16,22,49
CC(C)(C)c1ccc(C(=O)O/N=C(\N)c2ccccc2)cc1,105*,104*,70,57*,90*,69*
O=C(O)/C=C/c1ccc(Cn2ccnc2)cc1,23,8,-6,60*!,3,0
COc1ccc2cc1Oc1ccc(cc1)C[C@H]1c3c(cc4c(c3Oc3cc5c(cc3OC)CCN(C)[C@@H]5C2)OCO4)CCN1C,-41,87*,-30,-89,-2,63*
COCCn1c(SCCN2CCOCC2)nc2c1c(=O)[nH]c(=O)n2C,5,14,-30,77*,8,-1
Cn1c2ccccc2c(=O)c2ccc(C#Cc3ccc(N)cc3)cc21,16,-82,28,2,50*,-21
COc1cnn(-c2ccc(C)cc2)c(=O)c1SCc1ccccc1,-3,-128,0,47*,-37,-61
Brc1ccc(OCc2ccccc2)c(CNCc2ccncc2)c1,27,51*,69,6,52*,5
COc1cc(NC(=O)Nc2nc(C(N)C3CCCCC3)cs2)cc(OC)c1OC (stereo unspecified),22,25,59,·,9,·
Cc1onc(-c2ccccc2)c1C(=O)N1CCC(C)(C(=O)O)C1 (stereo unspecified),2,-9,-4,·,-2,·
COc1ccc(NS(=O)(=O)c2cc([N+](=O)[O-])ccc2N/N=C\c2c(C)[nH]c3ccccc23)cc1,10,27,9,-8,14,8
Cc1cc(C)c(S(=O)(=O)NC(CC(=O)O)c2cccc([N+](=O)[O-])c2)c(C)c1 (stereo unspecified),-6,13,6,2,-4,5
COc1ccccc1NC(=O)Nc1nc(C(N)C(C)C)cs1 (stereo unspecified),-4,-31,-14,·,12,·
Cc1ccc(OCCCNCCO)c(Br)c1,53*,2,-45,-7,20,23
O=C(CCl)N(c1ccccc1)C1CCS(=O)(=O)C1 (stereo unspecified),53*,103*,5,12,5,?
COC(=O)C1=C(C(=O)OC)[C@@H]2N(C)c3ccccc3[C@@]23C[C@@H](CO)N(C(=O)NCCBr)C3=N1,-27,6,-15,6,-8,2
C#CCOCCOCCOCCNc1nc(N2CCN(C(=O)CCCCCCCCCCNC(=O)[C@H]([C@@H](C)CC)n3cc(CCCCN=C(N)N)nn3)CC2)nc(N2CCN(C(=O)CCCCCCCCCCNC(=O)[C@H](CO)n3cc(CCCCCN)nn3)CC2)n1,0,28,29,3,21,85*
O=C(NCCCCc1ccccc1)c1ccccc1,23,-29,-1,5,-29,5
NCc1csc(Nc2ccc(C(=O)c3ccccc3)cc2)n1,-1,-93,3,·,-20,·
COc1ccc(NS(=O)(=O)c2ccc(O)c(C(=O)OCC(=O)NC(C)C3CC4CCC3C4)c2)cc1 (stereo unspecified),13,1,-8,-9,-23,-3
O=C(NNC(=S)Nc1ccc(Cl)c(Cl)c1)c1ccccn1,-14,18,92*,62*,-12,40
SMILES,TWEAK-Fn14 inh,Peg3 prom inh,Shn3 3UTR inh,LMP1 NFkB inh,TROY NFkB inh,MITF TRPM1 inh
O=C(Nc1nc(-c2ccccn2)cs1)c1cc(S(=O)(=O)N2CCOCC2)ccc1F,-18,8,40,19,1,6
CSCC[C@H](NC(=O)[C@@H]1CSC2c3ccccc3C(=O)N21)C(=O)NCc1ccco1 (stereo partly specified),9,14,-3,10,13,7
Cn1c(CNc2ccc(F)cc2)nc2ccccc21,-25,-217,-85,-13,-23,-67
C/C(CC(=O)Nc1cccc(C(F)(F)F)c1)=N\NC(=O)c1cnccn1,-4,-1,3,4,-13,8
Cc1ccc(N=c2oc3cc(O)ccc3cc2C(N)=O)cc1,61*,-172,-48,0,34,-34
CCC(=O)Nc1cccc(C2=NOC3(C2)C[C@@H](C(N)=O)N(C(=O)C(c2ccccc2)c2ccccc2)C3)c1 (stereo partly specified),8,1,-12,0,0,4
C[C@]12c3[nH]c4ccccc4c3CCN1C(=O)C(CC(=O)NCCc1ccccn1)C[C@@H]2C(=O)N1CCCCC1 (stereo partly specified),-2,-4,-21,5,-2,-4
CNC(=S)N1N=C(c2cccs2)CC1c1ccc(F)cc1 (stereo unspecified),13,25,6,50*,8,6
O=c1cnc2ccccc2n1Cc1ccccc1C(F)(F)F,10,-11,12,-8,-12,4
CCOC(=O)N/N=C/c1c(C)c(C(=O)c2ccc(F)cc2)n2ccccc12,0,2,2,-1,-7,3
O=C(C(Cl)Cl)N1c2ccccc2OCC1c1ccccc1 (stereo unspecified),32,59*,36,5,14,5
COC(=O)CCCn1cc(CN2CC(N3CCCCC3)CS2(=O)=O)nn1 (stereo unspecified),-1,·,·,·,-7,·
COc1ccc(CC2=C(O)c3ccccc3C(=O)C2=O)cc1,33,-11,19,-10,17,17
COc1ccc(-c2cc(NC=O)c3ncc(-c4cccc(C(=O)NCCN(C)C)c4)n3c2)cn1,-32,3,14,·,-16,·
O=C(Nc1nc(-c2ccc3c(c2)OCCO3)cs1)c1ccco1,26,-255,-53,-20,11,-51
Cc1ccc(-c2nnc(SCC(=O)N/N=C/c3ccc(C)s3)n2-c2ccccc2)cc1,23,65*,6,-5,-30,-4
O=C(Nc1ccc(F)c(Cl)c1)C1Cc2c(-c3ccco3)ccnc2O1 (stereo unspecified),14,9,6,·,17,·
O=C(N/N=C/c1coc2ccc(Cl)cc2c1=O)c1ccncc1,54*,0,0,2,32,-13
CCCn1c(CN(C)Cc2ccccc2)nc2c1c(=O)n(C)c(=O)n2C,14,9,69,10,24,23
O=C(Nc1ccc(Cl)cc1)c1nc[nH]c1C(=O)NCCCCNC(=O)c1[nH]cnc1C(=O)Nc1ccc(Cl)cc1,50,80*,11,-1,7,18
Oc1c(Cl)cc(Cl)cc1C=Nc1ccc2c(c1)OCCO2,75*,-34,26,5,63*,29
